Experimental data published in PubChem BioAssay AID624330 (Southern Research Specialized Biocontainment Screening …, 2012).
In all, about 340,000 compounds went through this assay and about 2,100 (0.62%) were called active.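 The calls were made as follows: active = first-screen hits whose inhibition reached a set limit at any dose in the follow-up dose series; inconclusive = inhibition above the set first-screen limit but never retested; inactive = the rest.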 Only a sample is shown. Potency and affinity values are given separately.

target: Rac GTPase-activating protein 1 (Homo sapiens) (UniProt Q9H0H5); assay: blockers of MgcRacGAP-driven Rac1 GTP hydrolysis – biochemical, ADP Hunter fluorescence, primary and confirmatory, confirmation (AID 624330); settings: MgcRacGAP-stimulated Rac1 GTP hydrolysis, at 30 µM, stronger effect = higher value, GST-tagged Rac1 F28L mutant substrate;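 also: fluorescence reports GDP produced by GAP-driven GTP hydrolysis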
Sequence (Q9H0H5 whole entry, looked up): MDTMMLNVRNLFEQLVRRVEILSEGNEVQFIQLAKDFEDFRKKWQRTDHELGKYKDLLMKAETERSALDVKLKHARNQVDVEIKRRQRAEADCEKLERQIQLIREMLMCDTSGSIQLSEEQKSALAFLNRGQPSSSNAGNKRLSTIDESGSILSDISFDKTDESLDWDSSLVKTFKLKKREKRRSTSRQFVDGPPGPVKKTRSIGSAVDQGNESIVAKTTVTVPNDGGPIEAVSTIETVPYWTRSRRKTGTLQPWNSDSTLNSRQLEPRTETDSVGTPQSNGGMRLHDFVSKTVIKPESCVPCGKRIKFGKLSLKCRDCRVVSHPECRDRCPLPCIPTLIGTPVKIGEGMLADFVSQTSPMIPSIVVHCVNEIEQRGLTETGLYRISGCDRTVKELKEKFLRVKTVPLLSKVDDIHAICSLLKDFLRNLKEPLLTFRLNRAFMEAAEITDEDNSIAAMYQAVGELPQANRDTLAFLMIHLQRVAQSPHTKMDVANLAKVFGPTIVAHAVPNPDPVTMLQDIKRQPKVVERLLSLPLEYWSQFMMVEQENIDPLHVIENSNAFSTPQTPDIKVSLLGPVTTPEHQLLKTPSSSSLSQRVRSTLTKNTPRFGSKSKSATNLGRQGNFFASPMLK

inhibition, inactive:
COc1ccc(Cl)cc1NC(=O)CN(C)C(=O)CCCNC(=O)c1ccc(Cl)cc1 -0.09%
CN(C)CCNC(=S)Nc1ccc(Cl)cc1 10.1%
CC(=O)c1ccc(OCc2cc(C(=O)N3CC[C@@H]4CCCC[C@H]4C3)no2)cc1 8.61%
COc1ccccc1NC(=O)CSc1nnc(-c2ccoc2C)n1CC1CCCO1 (stereo not given) 9.62%
CCCN(CCC)Cc1c(C(=O)N/N=C/c2ccoc2)nnn1-c1nonc1N 6.21%
S=C(NC1CCCCC1)N1CCN(C2CCCCC2)CC1 6.75%
O=C(CSc1nc(Cc2ccccc2)nc2ccccc12)Nc1nc2c(s1)CCCC2 18.2%
COc1ccc(N2CCN(C(=O)NCc3ccc(OC)c(OC)c3)CC2)cc1 23.4%
COc1ccc(N2CCN(C(=O)Cc3ccc(OC)c(OC)c3)CC2)cc1 21.6%
COc1cc(CNc2ccc(N3CCN(C(C)=O)CC3)cc2)ccc1OCc1ccc(F)cc1 28.5%
COc1cc(CNc2ccc(N3CCCC3)cc2)ccc1OCc1ccccc1 7.32%
O=C(COc1ccccc1)NCC(c1ccco1)N1CCN(c2ccccc2)CC1 (stereo not given) -2.01%
CCCCCC(=O)Nc1ccc(N2CCOCC2)c(S(=O)(=O)Nc2ccc(OC)cc2)c1 10.2%
CC(=O)Nc1c(-c2ccccc2)nc2ncccn12 16.1%
CCN(CC)C(=O)Cn1cc(C(=O)C(=O)N(C)C2CCN(C)CC2)c2ccccc21 0.15%
Fc1ccc(NC(=S)NCCN2CCOCC2)cc1 4.64%
COc1cc(/C=N/NC(=S)NCCN2CCOCC2)cc(OC)c1O 15.1%
COc1cc(OC)c(OC)cc1/C=N/NC(=S)NCCN1CCOCC1 -4.53%
S=C(NCCCN1CCOCC1)Nc1ccc(Nc2ccccc2)cc1 36.5%
S=C(NCCN1CCOCC1)N/N=C/c1ccccc1 6.95%
COc1cc(/C=N/NC(=S)NCCN2CCOCC2)cc(OC)c1OC 7.18%
O=S(=O)(c1cccc(-c2nc3ccccc3s2)c1)N1CCCC1 4.17%
Cc1cc(C(=O)N(NC(=O)C(C)C)c2ccccc2)cs1 5.75%
C=CCn1c(=O)c(C(=O)Nc2ccc(C)cn2)c(O)c2ccccc21 7.02%
CCOc1ccc(C(C(=O)NCC2CCCO2)N(Cc2ccccc2)C(=O)c2snc(C(N)=O)c2N)cc1 (stereo not given) 6.27%
C=CCc1cc(C=O)cc(OCC)c1O 4.85%
C=CCc1cc(/C=N/n2cnnc2)cc(OCC)c1O 8.86%
CCC(/C=C1\Oc2ccc(OC)cc2N1C)=C\c1sc2ccccc2[n+]1CCCS(=O)(=O)[O-] 20.6%
CSc1sc2ccccc2[n+]1CCCS(=O)(=O)[O-] 6.67%
O=C(COC(=O)c1cc(S(=O)(=O)N2CCOCC2)ccc1Cl)NCc1ccccc1 -0.98%
O=C(COC(=O)/C=C/c1ccc([N+](=O)[O-])cc1)Nc1ccc2[nH]c(=O)[nH]c2c1 8.57%
COc1ccc(Br)cc1CN(C)CC(=O)NCc1ccc(F)cc1 30.8%
COc1ccc(Br)cc1CN(C)CC(=O)NCCc1ccc(S(N)(=O)=O)cc1 -1.98%
COc1cccc(CNS(=O)(=O)c2ccc(N3CCCC3=O)cc2)c1 1.52%
Cc1ccccc1NC(=O)c1cccc(S(=O)(=O)N2CCCCC2)c1 3.86%
CC(C)C(O)(CC#CCN1CCCC1)c1ccccc1 (stereo not given) 6.41%
CCn1cc(CN2CCC(C(=O)Nc3cccc(-c4cccc(OC)c4)c3)CC2)c(C)n1 4.15%
Cc1ccc(OCCOC(=O)Cn2nc(C)c([N+](=O)[O-])c2C)cc1 7.43%
Cc1cccc(C)c1OCC(O)CN1CCN(c2ccccc2)CC1 (stereo not given) 4.36%
Cc1cccc(C(=O)Oc2ccc(/C=N/NC(=O)Cc3ccc([N+](=O)[O-])cc3)cc2)c1 1.03%
O=C(Oc1ccc(/C=N/n2cnnc2)cc1)c1cccc([N+](=O)[O-])c1 13.5%
CC1=NNC(=O)C1CC(=O)N/N=C/C(C)=C/c1ccccc1 (stereo not given) 13.2%
Cn1c(=O)c2c(nc(CN3CCCCC3)n2CCc2ccccc2)n(C)c1=O 18.6%
Cc1ccc(OCC(=O)N2CCN(S(=O)(=O)c3ccccc3[N+](=O)[O-])CC2)cc1 5.54%
COc1cc(/C=N/NC(=O)CCC(=O)NC2CCCCC2)ccc1C 9.37%
COc1ccc(/C=N/NC(=O)CC(=O)NC2CCCCC2)cc1 6.51%
Cc1ccc(/C=N/NC(=O)NN(C)c2ncc(C(F)(F)F)cc2Cl)cc1 4.41%
CCCOc1ccc(/C=N/NC(=O)C(C)Sc2ccccn2)cc1OCC (stereo not given) 9.98%
CN(NC(=O)Nc1ccc(Cl)cc1)c1ncc(C(F)(F)F)cc1Cl 7.17%
COC(=O)c1ccc(/C=N/NC(=O)CC(=O)NC2CCCCC2)cc1 -3.55%
C=CCOc1ccc(/C=N/NC(=O)C(C)Sc2ccccn2)cc1OC (stereo not given) 6.97%
COc1ccc(/C=N/NC(=O)CCCC(=O)NC2CCCCC2)cc1 2.54%
CCS(=O)(=O)N1CCC(C(=O)Nc2cc(Cl)ccc2O)CC1 6.74%
Cn1cc(CN2CCCC(C(=O)c3nccn3C)C2)c(-c2cccc(Cl)c2)n1 (stereo not given) 0.46%
COc1ccc(C)c2sc(N(CCCN(C)C)C(=O)CS(=O)(=O)c3ccc(F)cc3)nc12 2.17%
CCOC(=O)Cc1nnc(NC(=O)CSc2ccc(Cl)cc2)s1 0.78%
COc1ccc(C(=O)O/N=C(/c2ccccc2)c2ccncc2)cc1 4.95%
COc1ccc(C2C(=O)c3ccccc3C2=Nc2ccc(Br)cc2)cc1 (stereo not given) 8.86%
CCC(C)[C@H](NC(=O)OC(C)(C)C)C(=O)N/N=C/c1ccc2cc(OC)ccc2n1 (stereo not given in full) 7.33%
NS(=O)(=O)c1ccc(NC(=O)COC(=O)CCCN2C(=O)c3cccc4cccc(c34)C2=O)cc1 1.26%
Cc1cc(C(=O)Nc2ccc(F)cc2F)on1 9.92%
CCn1c(SCC(=O)NCc2ccc(F)cc2)nc2c(c1=O)SC(C)C2 (stereo not given) 18%
Oc1ccc(/C=N/NC(=S)NC2CC3CCC2C3)cc1 (stereo not given) 16.9%
O=C(CSc1cccc2cccnc12)N/N=C/c1cccc(O)c1 3.05%
COc1cccc(/C=N/NC(=O)CSc2cccc3cccnc23)c1 5.24%
CCOc1ccc(/C=N/NC(=O)C(OC)c2ccccc2)cc1 (stereo not given) 3.79%
COc1ccc(C=NNC(=O)CCCC(=O)NN=Cc2ccc(OC)c(O)c2)cc1O 23%
C=CCOc1cccc(/C=N/NC(=O)C(OC)c2ccccc2)c1 (stereo not given) 7.19%
CCOc1cc(/C=N/NC(=O)C(=O)N/N=C/c2ccc(O)c(OCC)c2)ccc1O 10.8%
COc1cccc(/C=N/NC(=S)NC2CC3CCC2C3)c1OC (stereo not given) -1.35%
CCCCc1nnc(NC(=O)CN2C(=O)C3CCCCC3C2=O)s1 (stereo not given) 6.64%
O=C(N/N=C\c1cn[nH]c1-c1ccccc1)c1ccc([N+](=O)[O-])cc1 9.27%
O=S(=O)(c1ccc(Cl)cc1)N1CCN(Cc2cccnc2)CC1 2.76%
Cc1c(C(=O)N2CCN(S(=O)(=O)c3ccccc3)CC2)oc2ccc(Br)cc12 2.23%
Cc1ccccc1SCC(=O)NCC(c1ccc(F)cc1)N1CCOCC1 (stereo not given) 8.44%
N#CC1(NC(=O)CN2CCc3ccccc3C2)CCCC1 -8.1%
C#CCN1C=CC(=O)[C@@H](OC(=O)Nc2ccc(C)cc2)[C@H]1c1ccccc1Br -0.32%
O=C(O)C1C2C=CC(C2)C1C(=O)NC1CCS(=O)(=O)C1 (stereo not given) 10.3%
O=C(NNC(=O)c1cccc(C(F)(F)F)c1)c1ccncc1 8.11%
Cc1cc(SCC(=O)Nc2ccc(O)cc2)n2ncc(-c3ccccc3)c2n1 4.14%
CC1(C)N=C(SCC(=O)Nc2ccc(Cl)cc2)C(c2ccc(Cl)cc2)=N1 2.66%
COc1cc(C(=O)NNC(=O)c2cc(=O)[nH]c3ccccc23)cc(OC)c1OC 5.5%
COc1cc(/C=N/NC(=O)Nc2ccccc2)ccc1OC(C)=O 13.7%
CCOc1ccc(/C=N/NC(=O)Nc2ccccc2)cc1 10.7%
CCN(CC)S(=O)(=O)c1ccc(OC)c(NC(=O)c2cn(CC)c3nc(C)ccc3c2=O)c1 7.32%
CCOC(=O)COc1cccc2c(=O)n(CC(N)=O)ccc12 3.81%
COc1ccc(C=C2NC(=S)NC2=O)cc1 14.2%
CCOc1ccc(/C=C2\NC(=S)NC2=O)cc1 -0.61%
COC(=O)Cc1ccc(NC(C)=O)cc1 3.66%
CC(=O)Nc1ccc(OC(=O)c2ccc(Cl)cc2)cc1 -3.42%
CCOC(=O)/C(=C/Nc1ccc(F)c(F)c1)[N+](=O)[O-] -8.37%
Cc1cc(C)c2[nH]c(=O)c(C(c3nnnn3C(C)(C)C)N3CCN(C(=O)c4ccco4)CC3)cc2c1 (stereo not given) 1.84%
Nc1ccc(SC(F)(F)F)cc1 -3.64%
Cc1cc(N(C)C)ccc1N=Nc1ccc2ncccc2c1 3.61%
Nc1ccc(-c2nnc(-c3ccc(N)cc3)o2)cc1 12.9%
CC(=O)c1ccc(N=Nc2ccc(N)cc2)cc1 0.6%
Nc1ccc(-c2cnc(-c3ccc(N)cc3)nc2)cc1 9.16%
CN(C)c1ccc(N=Nc2ccccc2Br)cc1 8.09%
Nc1ccc(Sc2ccc([N+](=O)[O-])cc2)cc1 7.67%
Nc1ccc(CCc2ccc(N)cc2)cc1 13.9%
